Assay outcomes as filed in PubChem.
USP1 inh: Inhibitors of USP1/UAF1: Primary Screen. recombinant USP1/UAF1, Ub-Rhodamine cleavage fluorescence. Ubiquitin carboxyl-terminal hydrolase 1 (Homo sapiens), O94782. 390,000 tested, 0.23% active. Potency, µM (top dose mostly 57.1 µM), for the others: top-dose activity change, negative = inhibition, usual class: inhibitors; further: potency means the concentration at half of the fitted maximal effect; on the % scale 0 is the no-effect control and ±100 the full control effect; nearly all actives have a fitted effect of over 60% in size
Target sequence (O94782 whole entry, looked up): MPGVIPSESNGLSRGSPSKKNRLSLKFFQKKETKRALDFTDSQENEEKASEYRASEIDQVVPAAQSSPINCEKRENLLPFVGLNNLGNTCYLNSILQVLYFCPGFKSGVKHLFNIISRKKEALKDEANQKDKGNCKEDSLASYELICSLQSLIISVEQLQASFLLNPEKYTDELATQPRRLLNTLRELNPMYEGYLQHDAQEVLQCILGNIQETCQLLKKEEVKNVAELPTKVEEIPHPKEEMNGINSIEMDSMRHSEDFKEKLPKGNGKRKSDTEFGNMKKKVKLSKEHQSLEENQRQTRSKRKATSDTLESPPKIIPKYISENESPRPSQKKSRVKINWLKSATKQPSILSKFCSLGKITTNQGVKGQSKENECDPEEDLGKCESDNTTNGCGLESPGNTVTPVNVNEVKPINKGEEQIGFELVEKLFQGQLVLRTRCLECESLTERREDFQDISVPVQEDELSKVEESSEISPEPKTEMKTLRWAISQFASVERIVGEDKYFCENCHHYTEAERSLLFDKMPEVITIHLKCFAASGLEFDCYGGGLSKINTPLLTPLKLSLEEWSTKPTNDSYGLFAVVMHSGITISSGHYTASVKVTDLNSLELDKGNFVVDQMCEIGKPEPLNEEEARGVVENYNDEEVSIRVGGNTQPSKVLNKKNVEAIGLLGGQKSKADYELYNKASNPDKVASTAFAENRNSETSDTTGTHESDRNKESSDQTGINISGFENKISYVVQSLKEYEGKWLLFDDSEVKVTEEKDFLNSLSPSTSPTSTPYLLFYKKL
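In this screen, compounds sit with the deubiquitinase complex (1nM) for 15 min at room temperature before Ub-Rho is added at 150nM final. Fluorescence rise is then followed for 6 reads every 60 seconds.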
EPAC1 antag: qHTS for Antagonist of cAMP-regulated guanine nucleotide exchange factor 3 (EPAC1): primary screen; AID 720709, 2013; Rap guanine nucleotide exchange factor 3 (Homo sapiens), O95398; 360,000 tested, 0.14% active; Potency, µM (doses to about 115 µM), for inactives: at the top dose activity change, negative = inhibition, usual class: inhibitors; EPAC1 GEF assay, Rap1b-BODIPY-GDP exchange fluorescence;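 further: potency means the concentration at half of the fitted maximal effect; plate controls were vehicle for no effect and positive control for full effect; nearly all actives have a fitted effect of over 50% in size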
EPAC2 ag: qHTS for Agonist of cAMP-regulated guanine nucleotide exchange factor 4 (EPAC2): primary screen; Rap guanine nucleotide exchange factor 4 (Homo sapiens), Q8WZA2; EPAC2 activation, biochemical qHTS; response scale: 100% = 6.5 mM cAMP response; Potency, µM (top dose mostly 154 µM), inactives show at the highest dose activation, most hits filed as activators; 360,000 tested, 0.079% active; further: potency means the concentration at half of the fitted maximal effect; nearly all actives have a fitted effect of over 50% in size
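Each well held 100 nM EPAC2, 250 nM RAP1B-BODIPY-GDP and 50 uM GDP. Fluorescence, read at 5-min intervals to 30 min, was referenced to a 6.5 mM cAMP positive control.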
EPAC2 antagonist: qHTS for Antagonist of cAMP-regulated guanine nucleotide exchange factor 2 (EPAC2): primary screen; 360,000 tested, 0.18% active; EPAC2 GEF exchange of Rap1B-BODIPY-GDP, fluorescence; Potency, µM (titrated, usually from 114 µM), for inactives: at the top dose activity, negative = inhibition, most hits filed as inhibitors; further: potency means the concentration at half of the fitted maximal effect; on the % scale 0 is the no-effect control and ±100 the full control effect; nearly all actives have a fitted effect of over 45% in size
EPAC1 ag: qHTS for Agonist of cAMP-regulated guanine nucleotide exchange factor 3 (EPAC1): primary screen; Rap guanine nucleotide exchange factor 3 (Homo sapiens), O95398; EPAC1 agonist qHTS, biochemical assay; response scale: 100% = response to 6.5 mM cAMP; Potency, µM (doses to about 154 µM), inactives show top-dose activation, most hits filed as activators; 360,000 tested, 0.073% active; AID 720707, 2013; further: potency means the concentration at half of the fitted maximal effect; nearly all actives have a fitted effect of over 60% in size
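Fluorescent GDP-exchange assay: 100 nM EPAC1 with 250 nM Rap1B preloaded with BODIPY-GDP and 50 uM GDP; compounds tested as concentration series, 5 min at room temperature, then read every 5 min for 30 min (ex 480/em 540 nm); normalized to 6.5 mM cAMP.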
Coupling enz: qHTS Assay for Inhibitors of Fructose-1,6-bisphosphate Aldolase from Giardia Lamblia: Coupling assay counterscreen | coupling enzyme system counterscreen, AmpLite Red fluorescence | activity change, negative = inhibition, % at 58.2 µM, hits read low | 290,000 tested, 0.67% active; in the data active means activity change below about -30%; further: on the % scale 0 is the no-effect control and ±100 the full control effect
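Compounds tested against the coupling enzymes alone at 57.5 uM final; readout was AmpLite Red fluorescence (525/598 nm) after 20 min at RT.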
Active calls of the source: *; ? = inconclusive; · = no result given; [ ] = another dose, or the depositor's remark. The list is not random: actives were taken first. Their share in the collection is about 0.87%. Unless noted, the call rests on the fitted dose curve; in most records, active means well fitted curve in the direction sought with a large enough effect; inconclusive means small, poorly fitted or top-dose-only effect, or another doubt; inactive means no such curve, though single readings can be large; an effect the other way counts as inactive or inconclusive.

SMILES | USP1 inh | EPAC1 antag | EPAC2 ag | EPAC2 antagonist | EPAC1 ag | Coupling enz
CCN(CCC(=O)Nc1cc(OC)cc(OC)c1)Cc1ccccc1 | 3.9% | -6.0% | 2.5% | -5.6% | 6.2% | -39.8*
CCCCC[n+]1ccn(C2=C([O-])c3ccccc3C(=O)/C2=N\S(=O)(=O)c2ccc(Cl)cc2)c1 | ? | 2.0% | -12.1% | 19.7% | -8.3% | -22.1
CCOC(=O)c1c(C)[nH]c(C2=NNC(=Nc3ccccc3)SC2)c1C | ? | -1.6% | -1.9% | 2.3% | -5.6% | -38.0*
Nc1ccc2nc(C(F)(F)F)[nH]c2c1 | -10.7% | -17.3% | 11.1% | 11.7% | 7.3% | -6.0
COCOCCn1cc(CN2CCS(=O)(=O)N(Cc3ccc(-c4ccc(C)cc4)cc3)C(CC(C)C)C2=O)nn1 (stereo not given) | -10.9% | -9.3% | 10.4% | ? | -18.4% | ·
CCN(C(=S)Nc1cc(S(=O)(=O)N2CCOCC2)ccc1Cl)c1cccc2ccccc12 | -8.4% | 4.6% | 1.7% | 8.9% | 16.1% | -93.0*
C/C(Cn1nnc([N+](=O)[O-])n1)=N\NC(=O)c1ccc(C)cc1 | -6.4% | 0.1% | 7.5% | -3.0% | -3.1% | -37.8*
Cc1ccc(C)c(N=Cc2cc3c(cc2[N+](=O)[O-])OCO3)c1 | -19.6% | -12.4% | 1.1% | 0.6% | -2.6% | -40.1*
O=C1Nc2ccc(S(=O)(=O)NCCC3=CCCCC3)c3cccc1c23 | -19.9% | 7.6% | -12.3% | 3.2%[57.1 µM] | -12.0% | -33.8*
COC(=O)c1[nH]c2ccc(F)cc2c1NC(=O)CCN1CCN(Cc2ccc3c(c2)OCO3)CC1 | -20.4% | 0.2% | 4.2% | 10.5% | -9.8% | -0.9
CC1OC(CC(=O)O)CC2=C1C(=O)c1c(O)cccc1C2=O (stereo not given) | 11.2µM* | ? | 8.7% | ? | -12.6% | ·
CN(C1=C(NC(=O)c2ccccc2)C(=O)c2ccccc2C1=O)C1CCS(=O)(=O)C1 (stereo not given) | 10µM* | -17.0% | -8.6% | -23.3% | -29.6% | -61.7*
COc1cccc(CC(C(=O)Nc2cc(C)ccc2C)c2nn[nH]n2)c1OC (stereo not given) | -15.6% | 20.1% | 4.3% | 5.8% | 10.6% | 2.4
COc1ncnc2c1NC1=C(S2)C(=NCCC(=O)O)CC(C)(C)C1 | ? | -7.7% | 13.2% | 6.0% | 14.5% | -48.1*
CC(=O)OC1C=CN(C(C)=O)C(SC(C)(C)C)C1(C)O (stereo not given) | -1.4% | 9.0% | -0.9% | -1.3% | -0.1% | ·
CCN(CC)c1nc(N)c2c(N)nc3c(c2c1C#N)CC(c1ccccc1)O3 (stereo not given) | -12.4% | -1.1% | 8.5% | -8.8% | 10.0% | 0.3
CSC1=NSC2=NC(=O)/C(=C/c3coc4ccc(O)cc4c3=O)C(=N)N12 | 22.4µM* | 164.7% | 100µM* | 419.3% | 79.4µM* | -1.5
COc1ccc(N(C(=O)c2ccco2)C(C(=O)NC2CCCC2)c2ccc(OC)c(OC)c2)cc1 (stereo not given) | -16.9% | 6.0% | 9.5% | 3.1% | 3.3% | 5.4
COc1ccc(C(=O)c2ccc(OC)c(OC)c2)cc1OC | -17.1% | 6.2% | 4.8% | -28.3% | -0.9% | -1.3
Cc1cc(-c2nc(C)c(-c3nnc(SCC(=O)Nc4ccc(Cl)cc4)n3C)s2)no1 | -9.9% | 6.9% | -6.4% | 1.9% | -5.2% | -0.6
COc1ccc(-c2[nH]c(-c3ccc(SC)cc3)nc2SCC(=O)Nc2nccs2)cc1 | -7.6% | 70.8µM* | -1.3% | 0.0% | 3.2% | -7.2
C/C(CC(=O)Nc1ccccn1)=N\NC(=O)c1ccc([N+](=O)[O-])cc1Cl | -21.8% | -11.4% | 6.5% | 5.1% | 10.9% | 3.1
CC(=O)NC1=C(NC2CCS(=O)(=O)C2)C(=O)c2ccccc2C1=O (stereo not given) | ? | -5.7% | 4.5% | -8.2% | 7.5% | -50.8*
CCN(CC)C(=O)[C@H]1C[C@H](CC(=O)NCCCN(C)C)C(=O)N2CCc3c([nH]c4cc(CCC(=O)N(C)C)ccc34)[C@]12C | -22.6% | 1.0% | 6.2% | -8.3% | 0.2% | ·
Cc1c(C)c2c(c(C)c1O)CC[C@@](C)(CCC[C@@H](C)CCC[C@@H](C)CCCC(C)C)O2 | · | · | · | · | · | -1.9
SMILES | USP1 inh | EPAC1 antag | EPAC2 ag | EPAC2 antagonist | EPAC1 ag | Coupling enz
COc1cc(C)nc(N2CCCC(C(=O)NC3CCC(C)CC3)C2)n1 (stereo not given) | 1.0% | -3.1% | -3.3% | -2.9% | -5.8% | 8.6
Cc1ccc(C)c(S(=O)(=O)N2CCN(C(=O)CCc3c[nH]c4ccccc34)CC2)c1 | -25.0% | 5.8% | 3.5% | -18.5% | 11.6% | ·
COc1cccc(NC(=S)N2CCC(Cc3ccccc3)CC2)c1 | -14.4% | -5.1% | 9.2% | -8.1% | -3.5% | ·
COc1ccc(C)cc1NS(=O)(=O)c1ccc(Br)s1 | -14.4% | 0.7% | 3.3% | -7.3% | 14.1% | -10.5
CC(C)(C)N1C(=O)Cc2c1nc(N)c1c(N)nc(N3CCCCC3CO)c(C#N)c21 (stereo not given) | ? | 56.2µM* | 4.1% | -8.0% | -1.0% | 0.1
Cn1c(SCC(=O)Nc2cccc(Br)c2)nnc1-c1cc2ccccc2o1 | -22.9% | 11.4% | 2.7% | 17.5%[57.1 µM] | -7.0% | -2.5
Cc1ccc(Cl)cc1Nc1nc2ccccc2n2c(C)nnc12 | -14.0% | · | · | · | · | ·
CCN(CC)c1ccc2cc(C(=O)Nc3ccccn3)c(=O)oc2c1 | ? | 3.9% | 100µM* | 204.8% | 12.7% | 0.3
COC(=O)C1C2C=CC3(CN(CC4CCCO4)C(=O)C13)O2 (stereo not given) | -12.8% | 11.9% | 0.6% | 14.3% | 0.8% | -79.5*
Cc1nccn1CC1CCc2c(c3ccccc3n2C)C1=O (stereo not given) | 3.2% | 9.3% | 0.4% | -10.0% | 1.6% | 1.4
CCOC(=O)c1c(-c2ccccc2)csc1NC(=O)C(C)NCc1ccco1 (stereo not given) | -11.0% | ? | 1.3% | 44.7µM* | 16.1% | -0.2
COc1cccc2cc(C(C)N(CCCN3CCOCC3)C(=S)Nc3cccc(C)c3)oc12 (stereo not given) | -8.3% | 56.2µM* | 20.7% | -8.0% | 8.8% | -1.9
